Data: PubChem BioAssay (NCI)
This is part of a sample that, as a whole, favours compounds with a hit. Of some 83,000 tested, about 20% had one in any assay.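 Results are percent growth after 48 hours of single-concentration exposure. 100 means growth as in untreated cells, lower positive values show inhibition; negative values down to -100 show cell death.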 Active and inactive are the calls of the source. The calls were made as follows: active = growth percent below 10; inactive = the rest.

Assays:
Experiment in all cases: NCI-60 one-dose screen, 48 h (100 = growth as untreated, 0 = no growth, -100 = all killed)
Settings in all cases: 10 µM unless noted
NCI-H23 lung = system: NCI-H23 lung
NCI-H226 lung = system: NCI-H226 lung
NCI-H322M lung = system: NCI-H322M lung
HOP-62 NSCLC = system: HOP-62 NSCLC
NCI-H460 lung = system: NCI-H460 lung
HOP-92 NSCLC = system: HOP-92 NSCLC
NCI-H522 lung = system: NCI-H522 lung
A549/ATCC NSCLC = system: A549/ATCC NSCLC
786-0 renal = system: 786-0 renal
COLO 205 colon = system: COLO 205 colon

Measured: growth

COc1ccc(C(=O)CCC(=O)O)cc1
inactive: NCI-H23 lung 89.4% | NCI-H226 lung 93.3% | NCI-H322M lung 97.3% | HOP-62 NSCLC 104% | NCI-H460 lung 101% | HOP-92 NSCLC 105% | NCI-H522 lung 102% | A549/ATCC NSCLC 93.2% | 786-0 renal 103% | COLO 205 colon 101%

CN(C)c1ccc(-c2ccc(-c3ccc(C(=N)N)cc3)s2)cc1
active: NCI-H23 lung -46.4% | HOP-62 NSCLC -33.2% | NCI-H460 lung -71.1% | NCI-H522 lung -50.3% | A549/ATCC NSCLC -72.7% | 786-0 renal -63.9% | COLO 205 colon -66.6%
inactive: NCI-H226 lung 87.4% | NCI-H322M lung 40.2% | HOP-92 NSCLC 24.5%

O=S(=O)(NCc1ccccc1)c1ncnc2nc[nH]c12
inactive: NCI-H23 lung 106% | NCI-H226 lung 99.4% | NCI-H322M lung 109% | HOP-62 NSCLC 103% | NCI-H460 lung 117% | HOP-92 NSCLC 117% | NCI-H522 lung 95.5% | A549/ATCC NSCLC 86.5% | 786-0 renal 107% | COLO 205 colon 109%

CNC(=O)c1cc(Oc2cccc3nc(NC(=O)Nc4cc(C(F)(F)F)cc(C(F)(F)F)c4)ccc23)ccn1
active: HOP-62 NSCLC 6.73% | HOP-92 NSCLC -23.7% | 786-0 renal -35.6%
inactive: NCI-H23 lung 50.8% | NCI-H226 lung 43.1% | NCI-H322M lung 25.5% | NCI-H460 lung 34.9% | NCI-H522 lung 24.3% | A549/ATCC NSCLC 18.6% | COLO 205 colon 53.9%

Cc1ccc2c(c1)C(C)Cc1c(Cl)ncnc1N2C (stereo not given)
inactive: NCI-H23 lung 20.7% | NCI-H322M lung 32.3% | HOP-62 NSCLC 17.5% | NCI-H460 lung 30.6% | HOP-92 NSCLC 28.9% | NCI-H522 lung 69% | A549/ATCC NSCLC 16.4%
active: NCI-H226 lung -7.14% | 786-0 renal 1.48% | COLO 205 colon -56.1%

N#C/C(C(=O)c1ccccc1)=C1/C(=O)Nc2ccc(F)cc21
inactive: NCI-H23 lung 98.4% | NCI-H226 lung 95.4% | NCI-H322M lung 108% | HOP-62 NSCLC 84.8% | NCI-H460 lung 106% | HOP-92 NSCLC 115% | NCI-H522 lung 96.6% | A549/ATCC NSCLC 105% | 786-0 renal 101% | COLO 205 colon 119%

CN(C)C(=S)Sc1ccc([N+](=O)[O-])cc1[N+](=O)[O-]
active: NCI-H460 lung -41.6% | HOP-92 NSCLC 0.304% | NCI-H522 lung -92.1% | COLO 205 colon -22.7%
inactive: NCI-H23 lung 44.4% | NCI-H226 lung 49.6% | NCI-H322M lung 101% | HOP-62 NSCLC 71.1% | A549/ATCC NSCLC 43.6% | 786-0 renal 63.8%

CCN1CCN(CC(=O)Nc2nc3ccc(NCc4ccc(Cl)cc4)cc3s2)CC1
inactive: NCI-H23 lung 69.2% | NCI-H226 lung 60% | NCI-H322M lung 79.4% | HOP-62 NSCLC 77.6% | NCI-H460 lung 54.7% | HOP-92 NSCLC 31.6% | NCI-H522 lung 86.3% | A549/ATCC NSCLC 61.5% | 786-0 renal 73% | COLO 205 colon 23.8%

CN(C)Cc1ccc[nH]1
inactive: NCI-H23 lung 93.2% | NCI-H226 lung 93.3% | NCI-H322M lung 130% | HOP-62 NSCLC 117% | NCI-H460 lung 103% | HOP-92 NSCLC 103% | NCI-H522 lung 67.6% | A549/ATCC NSCLC 99.4% | 786-0 renal 107% | COLO 205 colon 101%

Cc1ncc(C(=O)Nc2ccc(CN3CCN(C)CC3)c(C(F)(F)F)c2)cc1C#Cc1c(N)ncc2ccc(C#N)cc12
active: HOP-92 NSCLC -8.03% | 786-0 renal -51% | COLO 205 colon 7.77%
inactive: NCI-H23 lung 35.8% | NCI-H226 lung 19.9% | NCI-H322M lung 34.4% | HOP-62 NSCLC 16.5% | NCI-H460 lung 43.4% | NCI-H522 lung 46.9% | A549/ATCC NSCLC 34.4%

CC1(C)CC[C@]2(C(=O)O)CC[C@]3(C)[C@H](CC[C@@H]4[C@@]5(C)CCC(=O)C(C)(C)[C@@H]5CC[C@]43C)[C@H]2[C@H]1OC(=O)C(F)(F)F
active: NCI-H23 lung -62.4% [100 µM] | NCI-H226 lung -51.2% [100 µM] | NCI-H322M lung -65.6% [100 µM] | HOP-62 NSCLC -79.6% [100 µM] | NCI-H460 lung -66.1% [100 µM] | HOP-92 NSCLC -79.6% [100 µM] | NCI-H522 lung -71.2% [100 µM] | A549/ATCC NSCLC -52.7% [100 µM] | 786-0 renal -72.7% [100 µM] | COLO 205 colon -72% [100 µM]

Cc1cc(C)c(S(=O)(=O)/N=c2/n(-c3ccccc3)nc3n2CCN3C2=NCCN2)c(C)c1
active: COLO 205 colon -28.9%
inactive: NCI-H23 lung 86.7% | NCI-H226 lung 89% | NCI-H322M lung 87.1% | HOP-62 NSCLC 86.8% | NCI-H460 lung 71.8% | HOP-92 NSCLC 63.9% | NCI-H522 lung 103% | A549/ATCC NSCLC 79.9% | 786-0 renal 89.1%

Clc1ccccc1/C=N\Nc1ccccn1
inactive: NCI-H23 lung 84.9% | NCI-H226 lung 80.8% | NCI-H322M lung 111% | HOP-62 NSCLC 83.8% | NCI-H460 lung 99.2% | HOP-92 NSCLC 83.9% | NCI-H522 lung 91.7% | A549/ATCC NSCLC 93.6% | 786-0 renal 113% | COLO 205 colon 95.7%

COc1ccc(C(=O)/C=C/c2ccccn2)c(O)c1
inactive: NCI-H23 lung 85.4% | NCI-H226 lung 98% | NCI-H322M lung 95.3% | HOP-62 NSCLC 87.5% | NCI-H460 lung 89.7% | HOP-92 NSCLC 78.6% | NCI-H522 lung 69.4% | A549/ATCC NSCLC 94% | 786-0 renal 79.6% | COLO 205 colon 103%

CSc1nc2sc3cc(Cl)c(Cl)cc3n2c(=N)c1C#N
inactive: NCI-H23 lung 84.8% | NCI-H226 lung 95% | NCI-H322M lung 104% | HOP-62 NSCLC 94.7% | NCI-H460 lung 98.7% | HOP-92 NSCLC 98.9% | NCI-H522 lung 89.4% | A549/ATCC NSCLC 106% | 786-0 renal 102% | COLO 205 colon 122%

C=C1C(=O)O[C@H]2[C@H]1CC/C(COC(=O)NCc1ccc(Cn3c(=O)sn(-c4ccc(Cl)cc4)c3=O)cc1)=C\CC[C@@]1(C)O[C@@H]21
inactive: NCI-H23 lung 94.9% | NCI-H226 lung 87.4% | NCI-H322M lung 104% | HOP-62 NSCLC 106% | NCI-H460 lung 101% | HOP-92 NSCLC 45.5% | A549/ATCC NSCLC 95.9% | 786-0 renal 70.8% | COLO 205 colon 24%
active: NCI-H522 lung -8.38%

CC(C)[C@H]1COC(=O)N1[C@@H]1C(=O)N([C@@H](CCC(=O)N2CCN(C3CCCC3)CC2)C(=O)N[C@@H]2CCCc3ccccc32)[C@@H]1/C=C/c1cccc(Cl)c1
inactive: NCI-H23 lung 72.1% | NCI-H226 lung 88.9% | NCI-H322M lung 57.9% | HOP-62 NSCLC 79% | NCI-H460 lung 46.2% | HOP-92 NSCLC 31.4% | NCI-H522 lung 75.5% | A549/ATCC NSCLC 35.9% | 786-0 renal 54.9% | COLO 205 colon 57.7%

CC(C)[C@H]1CCC2=C3CC[C@]45OC(=O)[C@@]6(CCC(C)(C)C[C@H]64)CC[C@@]5(C)[C@]3(C)CC[C@@]21C
inactive: NCI-H23 lung 54.4% [100 µM] | NCI-H226 lung 68.4% [100 µM] | NCI-H322M lung 94.5% [100 µM] | HOP-62 NSCLC 76.3% [100 µM] | NCI-H460 lung 71.8% [100 µM] | HOP-92 NSCLC 19.9% [100 µM] | NCI-H522 lung 55.7% [100 µM] | A549/ATCC NSCLC 67.1% [100 µM] | 786-0 renal 69.3% [100 µM] | COLO 205 colon 97% [100 µM]

COc1ccc(-c2cc(-c3ccc(Cl)cc3)nc(SCCCCCCC(=O)NO)n2)cc1
active: NCI-H23 lung 8.94% | HOP-62 NSCLC 7.61%
inactive: NCI-H226 lung 19.7% | NCI-H322M lung 39.5% | NCI-H460 lung 14.9% | HOP-92 NSCLC 23.7% | NCI-H522 lung 10.4% | A549/ATCC NSCLC 13% | 786-0 renal 27.4% | COLO 205 colon 35.6%

O=c1[nH]cnc2c1ccn2C1OC(CO)C(O)C1O (stereo not given)
active: HOP-92 NSCLC 8.49%
inactive: NCI-H23 lung 81.4% | NCI-H226 lung 75.1% | NCI-H322M lung 64.6% | HOP-62 NSCLC 76.5% | NCI-H460 lung 49.4% | NCI-H522 lung 61% | A549/ATCC NSCLC 84.4% | 786-0 renal 58.9% | COLO 205 colon 66.8%

CCCCCCCCCCCCNC(=S)N/N=C/c1ccccc1O
inactive: NCI-H23 lung 60.9% | NCI-H226 lung 69.2% | NCI-H322M lung 83.5% | HOP-62 NSCLC 74% | NCI-H460 lung 49.6% | HOP-92 NSCLC 84.2% | NCI-H522 lung 78.1% | A549/ATCC NSCLC 95.6% | 786-0 renal 89.5% | COLO 205 colon 33.1%

OC(c1ccc(Cl)cc1)(c1ccc(Cl)cc1)C(O)(c1ccc(Cl)cc1)c1ccc(Cl)cc1
inactive: NCI-H23 lung 53.1% | NCI-H226 lung 54.6% | NCI-H322M lung 46.4% | HOP-62 NSCLC 65.1% | NCI-H460 lung 26.6% | HOP-92 NSCLC 24.7% | NCI-H522 lung 41.6% | A549/ATCC NSCLC 44.9% | 786-0 renal 31.9% | COLO 205 colon 45%

O=C(COc1cccc(/C=C2\Oc3ccccc3C2=O)c1)c1ccc([N+](=O)[O-])cc1
inactive: NCI-H23 lung 79.9% | NCI-H226 lung 85.8% | NCI-H322M lung 115% | HOP-62 NSCLC 103% | NCI-H460 lung 95.7% | HOP-92 NSCLC 78.1% | NCI-H522 lung 57% | A549/ATCC NSCLC 90% | 786-0 renal 102% | COLO 205 colon 107%

COc1cc(C)cc2oc3oc(=O)c(-c4nc5ccccc5s4)cc3c(=O)c12
inactive: NCI-H23 lung 96.9% | NCI-H226 lung 87.5% | NCI-H322M lung 90% | HOP-62 NSCLC 91.6% | NCI-H460 lung 84.1% | HOP-92 NSCLC 76.1% | NCI-H522 lung 95.7% | A549/ATCC NSCLC 109% | 786-0 renal 105% | COLO 205 colon 110%
